# From publication PMC7862700, “An all-to-all approach to the identification of sequence-specific readers for epigenetic DNA modifications on cytosine”
# Legend:
# Experiment in all cases: DAPPL (digital affinity profiling via proximity ligation, sequencing); 10 mM Tris-HCl pH 7.5, 50 mM NaCl, 1 mM DTT, 4% glycerol, room temperature, 30 min; GST-TFs on glutathione beads, 16-mer random dsDNA library, 0.1% formaldehyde crosslink after washing; high values mean tight binding
# FLI1 = target: T1, FLI1 (Homo sapiens, UniProt Q01543 1-452); conditions: protein: recombinant; tags: N-terminal GST; dsDNA, one strand shown
# T1 sequence: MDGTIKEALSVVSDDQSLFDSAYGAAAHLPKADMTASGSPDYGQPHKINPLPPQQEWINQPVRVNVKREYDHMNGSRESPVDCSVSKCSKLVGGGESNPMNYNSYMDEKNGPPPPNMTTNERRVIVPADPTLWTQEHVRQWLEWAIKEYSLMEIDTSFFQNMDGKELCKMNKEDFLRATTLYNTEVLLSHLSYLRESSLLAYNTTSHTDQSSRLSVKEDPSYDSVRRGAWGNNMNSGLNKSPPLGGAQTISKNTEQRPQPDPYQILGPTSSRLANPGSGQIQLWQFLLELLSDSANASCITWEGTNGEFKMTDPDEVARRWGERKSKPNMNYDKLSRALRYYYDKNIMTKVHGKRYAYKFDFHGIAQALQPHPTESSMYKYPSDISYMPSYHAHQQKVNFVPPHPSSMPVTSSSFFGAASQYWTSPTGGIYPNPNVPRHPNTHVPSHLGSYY
# Summary of the method: (§1)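 Binding signal is defined as a hexamer's read frequency for one factor over its frequency for the tag-only sample. To obtain reads, GST-fused human transcription factors were expressed in yeast, captured on glutathione beads, barcoded with DNA and pooled with that sample. Pools met 200 nmole of a 16-mer random double-stranded DNA library in Tris/NaCl/DTT/glycerol buffer for 30 min at room temperature before washing, 0.1% formaldehyde crosslinking, proximity ligation (BsaI/T4 ligase, 1 h, 37 °C), PCR and Illumina NextSeq500 sequencing.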
# ELK1 = target: T2, ELK1 (Homo sapiens, UniProt P19419 1-428); conditions: protein: recombinant; tags: N-terminal GST; dsDNA, one strand shown
# T2 sequence: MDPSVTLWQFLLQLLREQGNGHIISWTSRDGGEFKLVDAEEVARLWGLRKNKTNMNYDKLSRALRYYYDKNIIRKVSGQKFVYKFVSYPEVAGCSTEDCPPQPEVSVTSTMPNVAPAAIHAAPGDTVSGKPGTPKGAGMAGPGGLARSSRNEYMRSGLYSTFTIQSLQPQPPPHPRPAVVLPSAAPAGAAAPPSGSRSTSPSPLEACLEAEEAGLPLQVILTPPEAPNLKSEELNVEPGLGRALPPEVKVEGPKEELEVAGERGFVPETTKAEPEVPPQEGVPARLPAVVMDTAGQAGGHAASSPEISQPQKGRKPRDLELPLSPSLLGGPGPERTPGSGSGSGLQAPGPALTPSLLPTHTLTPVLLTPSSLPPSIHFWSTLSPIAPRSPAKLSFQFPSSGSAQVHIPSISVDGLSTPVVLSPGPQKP
# Summary of the method: as §1
# GABPA = target: T3, GABPA (Homo sapiens, UniProt Q06546 1-454); conditions: protein: recombinant; tags: N-terminal GST; dsDNA, one strand shown
# T3 sequence: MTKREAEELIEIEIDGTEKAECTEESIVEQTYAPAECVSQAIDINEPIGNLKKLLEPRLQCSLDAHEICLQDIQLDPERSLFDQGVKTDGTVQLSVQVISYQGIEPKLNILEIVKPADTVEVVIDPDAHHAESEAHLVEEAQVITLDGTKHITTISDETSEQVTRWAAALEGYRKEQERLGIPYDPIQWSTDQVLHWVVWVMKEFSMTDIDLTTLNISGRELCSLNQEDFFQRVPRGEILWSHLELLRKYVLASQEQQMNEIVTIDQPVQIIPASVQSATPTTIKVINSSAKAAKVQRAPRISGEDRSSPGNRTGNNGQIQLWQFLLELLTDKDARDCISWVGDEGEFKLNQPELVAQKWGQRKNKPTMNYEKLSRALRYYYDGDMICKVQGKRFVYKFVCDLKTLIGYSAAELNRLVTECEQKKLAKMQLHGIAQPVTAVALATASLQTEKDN
# Summary of the method: as §1
# ERG = target: T4, ERG (Homo sapiens, UniProt P11308 1-479); conditions: protein: recombinant; tags: N-terminal GST; dsDNA, one strand shown
# T4 sequence: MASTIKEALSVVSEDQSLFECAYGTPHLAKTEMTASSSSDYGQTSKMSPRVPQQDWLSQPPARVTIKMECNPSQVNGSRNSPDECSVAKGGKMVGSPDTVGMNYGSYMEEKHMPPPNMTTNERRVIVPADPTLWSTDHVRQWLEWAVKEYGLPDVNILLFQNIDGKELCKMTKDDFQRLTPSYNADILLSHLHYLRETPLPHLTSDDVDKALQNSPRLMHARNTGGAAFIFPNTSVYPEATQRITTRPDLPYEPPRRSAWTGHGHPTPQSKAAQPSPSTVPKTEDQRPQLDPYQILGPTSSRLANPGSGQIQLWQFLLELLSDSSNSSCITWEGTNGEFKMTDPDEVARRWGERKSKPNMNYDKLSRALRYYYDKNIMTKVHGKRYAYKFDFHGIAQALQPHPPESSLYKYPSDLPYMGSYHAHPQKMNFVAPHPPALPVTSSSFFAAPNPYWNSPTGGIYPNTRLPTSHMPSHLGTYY
# Summary of the method: as §1
# ELF1 = ELF1 (Homo sapiens, UniProt P32519 1-619); conditions: protein: recombinant; tags: N-terminal GST; dsDNA, one strand shown
# Sequence of ELF1 (P32519 whole entry): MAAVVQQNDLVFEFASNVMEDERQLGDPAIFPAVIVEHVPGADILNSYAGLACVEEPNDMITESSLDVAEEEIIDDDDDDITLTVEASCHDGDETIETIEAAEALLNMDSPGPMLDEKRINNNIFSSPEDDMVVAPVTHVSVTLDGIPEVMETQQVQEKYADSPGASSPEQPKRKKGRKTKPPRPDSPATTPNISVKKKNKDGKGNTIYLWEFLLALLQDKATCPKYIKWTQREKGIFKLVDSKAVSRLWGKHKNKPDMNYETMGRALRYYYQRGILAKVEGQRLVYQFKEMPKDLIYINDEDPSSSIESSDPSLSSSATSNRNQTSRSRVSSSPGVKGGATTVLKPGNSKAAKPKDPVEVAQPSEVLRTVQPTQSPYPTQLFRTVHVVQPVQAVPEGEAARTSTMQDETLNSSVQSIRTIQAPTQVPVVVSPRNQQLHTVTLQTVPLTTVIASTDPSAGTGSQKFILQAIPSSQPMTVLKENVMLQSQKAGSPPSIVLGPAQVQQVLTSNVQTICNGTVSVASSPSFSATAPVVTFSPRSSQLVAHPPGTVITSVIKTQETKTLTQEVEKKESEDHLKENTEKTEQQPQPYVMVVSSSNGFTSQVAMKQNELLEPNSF
# Summary of the method: as §1
# EHF = target: T5, EHF (Homo sapiens, UniProt Q9NZC4 1-300); conditions: protein: recombinant; tags: N-terminal GST; dsDNA, one strand shown
# T5 sequence: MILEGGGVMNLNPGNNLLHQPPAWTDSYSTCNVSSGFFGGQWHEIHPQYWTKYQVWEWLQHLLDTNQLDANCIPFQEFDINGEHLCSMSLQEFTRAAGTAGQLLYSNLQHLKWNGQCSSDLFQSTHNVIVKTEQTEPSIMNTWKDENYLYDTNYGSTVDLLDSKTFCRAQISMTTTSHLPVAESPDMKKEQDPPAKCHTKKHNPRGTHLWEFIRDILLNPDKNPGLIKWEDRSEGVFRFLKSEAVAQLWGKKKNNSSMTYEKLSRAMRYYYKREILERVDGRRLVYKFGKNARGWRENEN
# Summary of the method: as §1
# SPI1 = SPI1 (Homo sapiens, UniProt P17947 1-270); conditions: protein: recombinant; tags: N-terminal GST; dsDNA, one strand shown
# Summary of the method: as §1
# SPIB = SPIB (Homo sapiens, UniProt Q01892 1-262); conditions: protein: recombinant; tags: N-terminal GST; dsDNA, one strand shown
# Sequence of SPIB (Q01892 whole entry): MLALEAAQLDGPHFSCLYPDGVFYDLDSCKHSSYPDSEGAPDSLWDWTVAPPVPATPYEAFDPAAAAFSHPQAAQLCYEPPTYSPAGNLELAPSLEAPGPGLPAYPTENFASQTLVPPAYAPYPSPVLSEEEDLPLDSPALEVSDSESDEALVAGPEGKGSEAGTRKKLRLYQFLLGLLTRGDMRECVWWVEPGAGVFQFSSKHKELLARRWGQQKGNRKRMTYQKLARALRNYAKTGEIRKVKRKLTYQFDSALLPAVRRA
# Summary of the method: as §1
# ELK3 = target: T6, ELK3 (Homo sapiens, UniProt P41970 1-407); conditions: protein: recombinant; tags: N-terminal GST; dsDNA, one strand shown
# T6 sequence: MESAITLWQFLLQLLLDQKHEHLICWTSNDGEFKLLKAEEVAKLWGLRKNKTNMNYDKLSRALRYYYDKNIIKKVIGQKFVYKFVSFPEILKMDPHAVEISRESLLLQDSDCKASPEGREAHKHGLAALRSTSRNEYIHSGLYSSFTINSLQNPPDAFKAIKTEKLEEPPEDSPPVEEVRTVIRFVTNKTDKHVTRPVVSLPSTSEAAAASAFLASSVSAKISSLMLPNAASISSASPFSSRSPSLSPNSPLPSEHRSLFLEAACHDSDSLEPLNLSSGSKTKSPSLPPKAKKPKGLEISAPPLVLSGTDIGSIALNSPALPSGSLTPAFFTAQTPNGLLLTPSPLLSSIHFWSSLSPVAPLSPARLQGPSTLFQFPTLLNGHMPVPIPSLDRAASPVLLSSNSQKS
# Summary of the method: as §1
# FEV = target: T7, FEV (Homo sapiens, UniProt Q99581 1-238); conditions: protein: recombinant; tags: N-terminal GST; dsDNA, one strand shown
# T7 sequence: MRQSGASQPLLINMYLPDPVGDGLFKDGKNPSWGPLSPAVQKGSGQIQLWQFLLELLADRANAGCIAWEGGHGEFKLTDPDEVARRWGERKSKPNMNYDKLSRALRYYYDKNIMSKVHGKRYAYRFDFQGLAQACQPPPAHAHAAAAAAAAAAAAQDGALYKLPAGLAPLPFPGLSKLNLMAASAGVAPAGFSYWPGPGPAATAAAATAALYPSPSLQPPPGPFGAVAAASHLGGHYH
# Summary of the method: as §1
# ETV5 = ETV5 (Homo sapiens, UniProt P41161 1-510); conditions: protein: recombinant; tags: N-terminal GST; dsDNA, one strand shown
# Sequence of ETV5 (P41161 whole entry): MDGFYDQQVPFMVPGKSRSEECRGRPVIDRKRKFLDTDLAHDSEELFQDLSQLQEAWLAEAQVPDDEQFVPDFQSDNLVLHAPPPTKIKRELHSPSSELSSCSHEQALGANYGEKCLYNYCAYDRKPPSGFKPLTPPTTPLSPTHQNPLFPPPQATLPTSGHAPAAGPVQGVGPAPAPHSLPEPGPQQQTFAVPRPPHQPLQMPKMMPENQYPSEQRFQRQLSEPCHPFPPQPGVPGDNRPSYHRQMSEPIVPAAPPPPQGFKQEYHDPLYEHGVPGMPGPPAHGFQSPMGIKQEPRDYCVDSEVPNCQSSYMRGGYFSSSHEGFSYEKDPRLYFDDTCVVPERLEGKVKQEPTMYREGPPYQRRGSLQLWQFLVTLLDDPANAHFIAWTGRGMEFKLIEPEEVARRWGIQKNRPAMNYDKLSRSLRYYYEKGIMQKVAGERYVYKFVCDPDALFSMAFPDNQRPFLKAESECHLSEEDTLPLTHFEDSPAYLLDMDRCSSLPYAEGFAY
# Summary of the method: as §1
# HSF1 = HSF1 (Homo sapiens, UniProt Q00613 1-529); conditions: protein: recombinant; tags: N-terminal GST; chain copies: 3; dsDNA, one strand shown
# Sequence of HSF1 (Q00613 whole entry): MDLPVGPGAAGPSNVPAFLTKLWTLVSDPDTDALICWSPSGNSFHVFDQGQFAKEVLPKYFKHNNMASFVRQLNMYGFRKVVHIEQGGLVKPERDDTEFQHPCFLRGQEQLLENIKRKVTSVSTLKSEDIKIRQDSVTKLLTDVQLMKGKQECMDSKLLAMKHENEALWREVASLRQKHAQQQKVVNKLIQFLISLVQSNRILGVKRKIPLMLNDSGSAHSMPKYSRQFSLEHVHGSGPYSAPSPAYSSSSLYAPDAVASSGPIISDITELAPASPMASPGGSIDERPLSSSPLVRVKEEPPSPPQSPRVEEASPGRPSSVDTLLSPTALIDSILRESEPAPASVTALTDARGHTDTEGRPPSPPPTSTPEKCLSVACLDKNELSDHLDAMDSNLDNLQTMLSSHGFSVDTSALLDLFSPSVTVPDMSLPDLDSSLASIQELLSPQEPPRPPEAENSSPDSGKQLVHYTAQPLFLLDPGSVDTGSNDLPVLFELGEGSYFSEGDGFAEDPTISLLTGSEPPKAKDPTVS
# Summary of the method: as §1
# SPIC = target: T8, SPIC (Homo sapiens, UniProt Q8N5J4 1-248); conditions: protein: recombinant; tags: N-terminal GST; dsDNA, one strand shown
# T8 sequence: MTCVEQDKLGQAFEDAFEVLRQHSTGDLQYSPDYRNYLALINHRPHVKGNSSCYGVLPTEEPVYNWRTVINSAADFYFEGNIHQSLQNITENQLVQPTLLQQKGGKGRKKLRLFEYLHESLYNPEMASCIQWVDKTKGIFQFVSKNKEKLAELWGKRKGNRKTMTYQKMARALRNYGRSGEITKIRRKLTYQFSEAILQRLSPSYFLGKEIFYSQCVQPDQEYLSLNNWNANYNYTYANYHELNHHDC
# Summary of the method: as §1
# ELF4 = ELF4 (Homo sapiens, UniProt Q99607 1-663); conditions: protein: recombinant; tags: N-terminal GST; dsDNA, one strand shown
# Sequence of ELF4 (Q99607 whole entry): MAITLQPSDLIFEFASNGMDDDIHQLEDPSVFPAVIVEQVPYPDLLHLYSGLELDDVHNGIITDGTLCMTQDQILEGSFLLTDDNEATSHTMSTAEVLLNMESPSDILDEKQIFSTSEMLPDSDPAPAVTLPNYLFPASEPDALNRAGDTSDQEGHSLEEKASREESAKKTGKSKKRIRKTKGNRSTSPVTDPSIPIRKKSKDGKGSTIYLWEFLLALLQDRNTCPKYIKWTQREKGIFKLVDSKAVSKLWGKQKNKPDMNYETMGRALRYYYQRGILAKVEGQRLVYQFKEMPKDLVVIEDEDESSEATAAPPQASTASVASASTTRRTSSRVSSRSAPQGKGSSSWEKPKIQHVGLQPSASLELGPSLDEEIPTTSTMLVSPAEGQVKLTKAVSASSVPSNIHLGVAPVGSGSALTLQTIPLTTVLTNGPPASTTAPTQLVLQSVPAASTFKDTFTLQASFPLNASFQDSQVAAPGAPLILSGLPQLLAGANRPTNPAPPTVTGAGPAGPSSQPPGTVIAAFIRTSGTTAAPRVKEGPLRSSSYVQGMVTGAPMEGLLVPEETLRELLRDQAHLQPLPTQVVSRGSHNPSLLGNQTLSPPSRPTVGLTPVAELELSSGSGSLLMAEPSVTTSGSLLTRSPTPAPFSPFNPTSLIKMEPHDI
# Summary of the method: as §1
# ELK4 = target: T9, ELK4 (Homo sapiens, UniProt P28324-2 1-405); conditions: protein: recombinant; tags: N-terminal GST; dsDNA, one strand shown
# T9 sequence: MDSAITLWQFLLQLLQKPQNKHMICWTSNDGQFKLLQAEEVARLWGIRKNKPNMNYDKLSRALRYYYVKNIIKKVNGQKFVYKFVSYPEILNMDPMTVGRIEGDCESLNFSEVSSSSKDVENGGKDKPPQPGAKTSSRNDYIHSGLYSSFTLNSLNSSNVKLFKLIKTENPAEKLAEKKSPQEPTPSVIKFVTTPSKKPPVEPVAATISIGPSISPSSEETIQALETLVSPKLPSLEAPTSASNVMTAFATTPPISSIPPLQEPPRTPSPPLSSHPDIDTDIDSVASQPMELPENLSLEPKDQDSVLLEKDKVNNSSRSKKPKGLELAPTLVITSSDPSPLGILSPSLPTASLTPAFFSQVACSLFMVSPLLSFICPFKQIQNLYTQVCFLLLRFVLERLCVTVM
# Summary of the method: as §1
# ETV2 = target: T10, ETV2 (Homo sapiens, UniProt O00321 1-342); conditions: protein: recombinant; tags: N-terminal GST; dsDNA, one strand shown
# T10 sequence: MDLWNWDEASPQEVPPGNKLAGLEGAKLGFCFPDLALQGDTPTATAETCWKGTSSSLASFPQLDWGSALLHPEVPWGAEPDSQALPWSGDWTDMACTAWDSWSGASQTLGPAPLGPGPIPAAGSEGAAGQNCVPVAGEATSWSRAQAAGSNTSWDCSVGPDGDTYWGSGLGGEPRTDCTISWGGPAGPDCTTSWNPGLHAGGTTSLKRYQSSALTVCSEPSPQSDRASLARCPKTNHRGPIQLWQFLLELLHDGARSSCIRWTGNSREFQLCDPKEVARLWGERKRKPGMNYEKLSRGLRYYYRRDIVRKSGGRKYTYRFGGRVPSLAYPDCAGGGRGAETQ
# Summary of the method: as §1
# ELF3 = target: T11, ELF3 (Homo sapiens, UniProt P78545 1-371); conditions: protein: recombinant; tags: N-terminal GST; dsDNA, one strand shown
# T11 sequence: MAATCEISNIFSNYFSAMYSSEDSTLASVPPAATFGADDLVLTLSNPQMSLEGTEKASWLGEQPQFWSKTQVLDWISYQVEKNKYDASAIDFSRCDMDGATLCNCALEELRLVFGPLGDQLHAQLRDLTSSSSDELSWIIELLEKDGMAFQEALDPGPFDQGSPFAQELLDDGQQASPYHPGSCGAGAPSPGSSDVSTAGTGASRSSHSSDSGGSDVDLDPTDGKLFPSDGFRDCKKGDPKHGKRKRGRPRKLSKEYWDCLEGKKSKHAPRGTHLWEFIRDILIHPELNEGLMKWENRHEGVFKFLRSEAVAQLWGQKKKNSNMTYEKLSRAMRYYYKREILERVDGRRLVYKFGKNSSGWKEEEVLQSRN
# Summary of the method: as §1
# CRX = CRX (Homo sapiens, UniProt O43186 1-299); conditions: protein: recombinant; tags: N-terminal GST; dsDNA, one strand shown
# Sequence of CRX (O43186 whole entry): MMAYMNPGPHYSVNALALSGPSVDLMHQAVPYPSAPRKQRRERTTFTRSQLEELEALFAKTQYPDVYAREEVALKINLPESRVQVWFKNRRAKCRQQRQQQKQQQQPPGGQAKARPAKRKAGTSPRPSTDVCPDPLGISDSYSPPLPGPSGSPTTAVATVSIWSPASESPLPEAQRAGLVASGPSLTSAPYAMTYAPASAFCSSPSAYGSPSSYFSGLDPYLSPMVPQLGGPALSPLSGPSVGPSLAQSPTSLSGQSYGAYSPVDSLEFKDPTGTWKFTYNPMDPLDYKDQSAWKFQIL
# Summary of the method: as §1
# ETV1 = ETV1 (Homo sapiens, UniProt P50549 1-477); conditions: protein: recombinant; tags: N-terminal GST; dsDNA, one strand shown
# Sequence of ETV1 (P50549 whole entry): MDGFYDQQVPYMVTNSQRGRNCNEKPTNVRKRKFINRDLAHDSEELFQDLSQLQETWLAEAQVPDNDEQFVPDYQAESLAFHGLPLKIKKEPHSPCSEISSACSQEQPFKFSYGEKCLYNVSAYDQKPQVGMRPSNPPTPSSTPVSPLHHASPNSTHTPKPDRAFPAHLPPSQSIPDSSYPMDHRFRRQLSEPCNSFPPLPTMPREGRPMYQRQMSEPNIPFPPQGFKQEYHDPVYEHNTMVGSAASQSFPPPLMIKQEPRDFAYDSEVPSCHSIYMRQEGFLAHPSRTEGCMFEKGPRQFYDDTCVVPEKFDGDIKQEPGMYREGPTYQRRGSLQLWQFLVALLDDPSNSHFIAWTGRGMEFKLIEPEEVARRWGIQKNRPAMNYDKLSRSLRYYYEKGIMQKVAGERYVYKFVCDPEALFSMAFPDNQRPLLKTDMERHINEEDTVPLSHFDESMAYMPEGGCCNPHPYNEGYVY
# Summary of the method: as §1
sequence,measurement,setting,value
TCCATG,binding signal,FLI1,"1.17 fold enrichment (6-mer frequency, TF over GST control)"
same,binding signal,ELK1,"1.18 fold enrichment (6-mer frequency, TF over GST control)"
same,binding signal,GABPA,"1.1 fold enrichment (6-mer frequency, TF over GST control)"
same,binding signal,ERG,"1.09 fold enrichment (6-mer frequency, TF over GST control)"
same,binding signal,ELF1,"1.11 fold enrichment (6-mer frequency, TF over GST control)"
same,binding signal,EHF,"1.17 fold enrichment (6-mer frequency, TF over GST control)"
same,binding signal,SPI1,"1.1 fold enrichment (6-mer frequency, TF over GST control)"
same,binding signal,SPIB,"1.13 fold enrichment (6-mer frequency, TF over GST control)"
same,binding signal,ELK3,"1.24 fold enrichment (6-mer frequency, TF over GST control)"
same,binding signal,FEV,"1.11 fold enrichment (6-mer frequency, TF over GST control)"
same,binding signal,ETV5,"1.2 fold enrichment (6-mer frequency, TF over GST control)"
same,binding signal,HSF1,"1.1 fold enrichment (6-mer frequency, TF over GST control)"
same,binding signal,SPIC,"1.05 fold enrichment (6-mer frequency, TF over GST control)"
same,binding signal,ELF4,"1.16 fold enrichment (6-mer frequency, TF over GST control)"
same,binding signal,ELK4,"1.25 fold enrichment (6-mer frequency, TF over GST control)"
same,binding signal,ETV2,"1.2 fold enrichment (6-mer frequency, TF over GST control)"
same,binding signal,ELF3,"1.25 fold enrichment (6-mer frequency, TF over GST control)"
same,binding signal,CRX,"1.13 fold enrichment (6-mer frequency, TF over GST control)"
same,binding signal,ETV1,"1.09 fold enrichment (6-mer frequency, TF over GST control)"
